PubChem BioAssay (NCI)
Compounds without any hit were thinned out: in the full panel of roughly 79,000, 15% have a hit. Active and inactive are the calls of the source. Cut-off read from the data, not from the text of the source: active = growth inhibition above about 70%; inactive = the rest.

Columns and labels:
[1] = NCI Yeast Anticancer Drug Screen. Data for the rad52 strain (AID 147);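 note: 0% = growth of vehicle-treated control cultures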; conditions: S. cerevisiae rad52 mutant growth inhibition, stronger effect = higher value
Outline: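 The repair-mutant yeast strain was incubated with compounds, then growth was read and inhibition derived relative to vehicle.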

[2] = NCI Yeast Anticancer Drug Screen. Data for the wt1 strain (AID 149);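 note: 0% = growth of vehicle-treated wt1 cultures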; conditions: S. cerevisiae wt1 strain (SPY 50644) growth inhibition, stronger effect = higher value
Outline: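 Measured: growth of wt1 yeast under compound versus vehicle treatment, reported as inhibition.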

[3] = NCI Yeast Anticancer Drug Screen. Data for the rad50EPP+ strain (AID 151);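 note: 0% = growth of vehicle-treated control cultures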; conditions: S. cerevisiae rad50 mutant strain, stronger effect = higher value
Outline: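 Vehicle-normalised growth inhibition; rad50EPP+ yeast strain, altered in DNA damage repair, compound-treated.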

[4] = NCI Yeast Anticancer Drug Screen. Data for the rad50 strain (AID 155);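 note: 0% = growth of vehicle-only cultures of the same strain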; conditions: S. cerevisiae rad50 strain growth inhibition, stronger effect = higher value
Outline: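 Growth of the mutant yeast was measured after compound exposure and referenced to vehicle-treated cultures.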

[5] = NCI Yeast Anticancer Drug Screen. Data for the mec2-1 strain (AID 157); conditions: S. cerevisiae mec2-1 strain, stronger effect = higher value
Outline: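 Mutant yeast (mec2-1) grown with compound; growth inhibition relative to vehicle control reported.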

[6] = NCI Yeast Anticancer Drug Screen. Data for the rad14 strain (AID 159);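 note: 0% = growth of vehicle-treated control cultures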; conditions: S. cerevisiae rad14 strain growth inhibition, stronger effect = higher value
Outline: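 Here, inhibition of yeast growth was measured after compound exposure, using a strain with a genetic defect in DNA damage repair and vehicle-treated cultures as the reference.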

[7] = NCI Yeast Anticancer Drug Screen. Data for the sgs1 mgt1 strain (AID 161);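 note: 0% = growth of cultures given vehicle only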; conditions: S. cerevisiae sgs1 mgt1 strain, stronger effect = higher value
Outline: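 This yeast growth screen uses a strain with defined DNA-repair lesions; compound-treated growth is compared with vehicle-treated growth.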

[8] = NCI Yeast Anticancer Drug Screen. Data for the CLN2oe strain (AID 163);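 note: 0% = growth of vehicle-only control cultures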; conditions: S. cerevisiae CLN2oe strain, stronger effect = higher value
Outline: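 Compounds are applied to yeast harbouring a defined cell-cycle control change; reduced growth compared with vehicle-treated controls gives the value.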

[9] = NCI Yeast Anticancer Drug Screen. Data for the cln2 rad14 strain (AID 165);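 note: 0% = growth equal to vehicle treated cultures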; conditions: S. cerevisiae cln2 rad14 strain, stronger effect = higher value
Outline: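 Readout is yeast growth inhibition versus vehicle-treated controls, using a strain with cln2 and rad14 alterations exposed to compound.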

[10] = NCI Yeast Anticancer Drug Screen. Data for the bub3 strain (AID 167); conditions: S. cerevisiae bub3 mutant strain, stronger effect = higher value
Outline: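 Whole-cell yeast assay. The mutant strain was incubated with compounds, and growth inhibition was determined by comparison with vehicle-treated cells.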

[11] = NCI Yeast Anticancer Drug Screen. Data for the wt2 strain (AID 169);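 note: 0% = growth of vehicle-treated yeast cultures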; conditions: S. cerevisiae wt2 strain growth inhibition, stronger effect = higher value
Outline: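 Against vehicle-treated controls, the growth of yeast exposed to each compound was compared, and the inhibition was recorded.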

[12] = NCI Yeast Anticancer Drug Screen. Data for the mlh1 strain (AID 171);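 note: 0% = growth of vehicle-treated control cultures of the same strain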; conditions: S. cerevisiae mlh1 strain growth inhibition, stronger effect = higher value
Outline: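 Measured: yeast growth. Reference: vehicle-treated controls. Organism: strain with a defined alteration affecting DNA damage repair or cell cycle control, treated with compound.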

[13] = NCI Yeast Anticancer Drug Screen. Data for the mlh1 rad18 strain (AID 175); conditions: S. cerevisiae mlh1 rad18 strain growth inhibition, stronger effect = higher value
Outline: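 Genetically defined yeast (DNA repair-deficient) exposed to compounds; growth inhibition determined relative to vehicle.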

[14] = NCI Yeast Anticancer Drug Screen. Data for the rad18 strain (AID 177); conditions: S. cerevisiae rad18 mutant growth inhibition, stronger effect = higher value
Outline: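 Vehicle-treated cultures served as the baseline for scoring compound-induced growth inhibition in DNA-repair-mutant yeast.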

[15] = at 5.0 µM (retest, dose inferred, filed as 0.5)
[16] = at 50.0 µM (retest, dose inferred, filed as 5.0)

Measured: growth inhibition

Cc1cccc(/C=N/NC(=S)N(C)CCc2ccccn2)n1
active: [1]; at 1.2 µM 96% | [1]; at 3.7 µM 98% | [1]; at 11.0 µM 98% | [1]; at 33.0 µM 99% | [1]; at 100.0 µM 99% | [2]; at 1.2 µM 90% | [2]; at 3.7 µM 94% | [2]; at 11.0 µM 98% | [2]; at 33.0 µM 99% | [2]; at 100.0 µM 99% | [3]; at 33.0 µM 84% | [3]; at 100.0 µM 90% | [4]; at 1.2 µM 91% | [4]; at 3.7 µM 94% | [4]; at 11.0 µM 96% | [4]; at 33.0 µM 98% | [4]; [16] 99% | [4]; at 50.0 µM 78.6% | [4]; at 100.0 µM 98% | [5]; at 1.2 µM 94% | [5]; at 3.7 µM 97% | [5]; [15] 81% | [5]; at 11.0 µM 98% | [5]; at 33.0 µM 99% | [5]; [16] 97% | [5]; at 50.0 µM 86.7% | [5]; at 100.0 µM 99% | [6]; at 1.2 µM 95% | [6]; at 3.7 µM 97% | [6]; at 11.0 µM 99% | [6]; at 33.0 µM 99% | [6]; at 100.0 µM 99% | [7]; [16] 97% | [7]; at 50.0 µM 91.3% | [8]; at 1.2 µM 81% | [8]; at 3.7 µM 92% | [8]; at 11.0 µM 97% | [8]; at 33.0 µM 98% | [8]; at 100.0 µM 98% | [9]; [16] 97% | [9]; at 50.0 µM 90.7% | [10]; at 3.7 µM 91% | [10]; at 11.0 µM 97% | [10]; at 33.0 µM 98% | [10]; [16] 99% | [10]; at 50.0 µM 91% | [10]; at 100.0 µM 98% | [11]; at 1.2 µM 89% | [11]; at 3.7 µM 93% | [11]; at 11.0 µM 97% | [11]; at 33.0 µM 98% | [11]; at 100.0 µM 99% | [12]; at 1.2 µM 91% | [12]; at 3.7 µM 95% | [12]; at 11.0 µM 98% | [12]; at 33.0 µM 98% | [12]; at 100.0 µM 99% | [13]; [16] 99% | [13]; at 50.0 µM 92.1% | [14]; at 1.2 µM 92% | [14]; at 3.7 µM 96% | [14]; at 11.0 µM 98% | [14]; at 33.0 µM 98% | [14]; at 100.0 µM 98%
inactive: [3]; at 1.2 µM -23% | [3]; at 3.7 µM -11% | [3]; at 11.0 µM 54% | [4]; [15] 16% | [7]; [15] 44% | [9]; [15] 9% | [10]; at 1.2 µM 56% | [10]; [15] 56% | [13]; [15] 61%
